# Screening results from PubChem BioAssay.
# CBX7 AlphaScr = CBX7 chromodomain binding inhibitors, primary screen, biochemical, AlphaScreen; normalised signal (fraction of DMSO) (test concentration not listed); AID 1224903, 2016; actives 1.1% (n = 66,000); AlphaScreen His6-CBX7 / biotin-H3K27me3 peptide binding; stronger effect = lower value; in the data active = normalised signal below about 0.5
# Target sequence (O95931 whole entry, looked up): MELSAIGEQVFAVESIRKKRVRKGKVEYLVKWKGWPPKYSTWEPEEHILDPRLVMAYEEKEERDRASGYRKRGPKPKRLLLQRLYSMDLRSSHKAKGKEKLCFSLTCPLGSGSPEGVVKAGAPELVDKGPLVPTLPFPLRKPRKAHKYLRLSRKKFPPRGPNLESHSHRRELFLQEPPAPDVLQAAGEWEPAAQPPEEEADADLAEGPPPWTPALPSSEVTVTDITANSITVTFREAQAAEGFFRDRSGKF
# Starred values were filed as active, the others as inactive. Many of the other results were omitted from the sample, so hits are more common in it than they were.
SMILES,CBX7 AlphaScr
Cc1ccc(CNc2ccc3c(c2)nc(C)n3C)cc1,0.958
CCCCN1CCCc2cc(CN(CCCN3CCOCC3)C(=O)Nc3ccccc3)ccc21,0.528
Cc1cccc(C)c1NC(=O)C(c1ccccc1)N1CCc2ccccc21 (stereo not given),0.87
CCCCNC(=O)c1sc2ncnc(N3CCOCC3)c2c1C,1.02
COC(=O)c1c[nH]n2c(NC3CCC(C)CC3)c(-c3ccc(OC(C)C)c(OC)c3)nc12 (stereo not given),0.121*
Cc1nc2c(C(=O)NC3CCC(C)CC3)c[nH]n2c(=O)c1Cc1ccccc1F (stereo not given),1.08
COc1ccc(OC)c(Nc2nc3ccccc3nc2NS(=O)(=O)c2ccc(Br)cc2)c1,0.818
COc1cc2[nH]c(=O)n(CCCCCC(=O)NC3CCN(Cc4ccccc4)CC3)c(=O)c2cc1OC,1.13
Cc1ccc(Cn2cc(CCC(=O)NCc3cccnc3)c3ccccc32)cc1,0.261*
Fc1ccc(-c2csc(N3CCN(c4ccccc4F)CC3)n2)cc1,1.11
COc1ccc(N2CCN(c3oc(COc4ccccc4C)nc3C#N)CC2)cc1,0.525
Cc1onc(-c2c(Cl)cccc2Cl)c1C(=O)NCC1CCCO1 (stereo not given),0.997
COc1ccc(C(=O)Nc2nnc(-c3cccc(C)c3)o2)cc1OC,0.0175*
CCC(C)c1ccc2oc(-c3ccc(NC(=O)c4ccc(OC)c(OC)c4)cc3)nc2c1 (stereo not given),1.08
COc1cccc(CNC(=O)c2ccc3c(c2)ncn3C2CCCCC2)c1,1.02
CCCc1nc2ccccc2n1CC(O)COc1c(C)cc(C)cc1C (stereo not given),0.933
N#Cc1c(-c2ccc(F)cc2)c(C#N)c(=O)n(N)c1N,0.16*
O=C(CCc1cn(Cc2ccccc2)c2ccccc12)NCc1ccccc1Cl,0.489*
CNc1nnc(SCc2ccc(Cl)cc2Cl)n1C,1.07
O=C1Nc2cc(C(=O)N(Cc3ccccc3Cl)C3CCCC3)ccc2Sc2ccccc21,1.06
COc1cc(OC)nc(N2C(=O)C(C)C(Cc3ccc(C)cc3)C2=O)n1 (stereo not given),1.05
O=C(CN1C(=O)COc2ccc(S(=O)(=O)N3CCOCC3)cc21)N1CCC2(CC1)OCCO2,1.01
COC(=O)c1c[nH]n2c(=O)c(Cc3cccc(C)c3)c(C)nc12,1.1
CC1c2nc3ccccc3n2C(CC(=O)N2CCOCC2)C(=O)N1Cc1ccccc1 (stereo not given),0.905
CCOC(=O)c1ccc(NC(=O)CSc2nnc(-c3cccnc3)o2)cc1,1.02
SMILES,CBX7 AlphaScr
CCn1c(COc2cccc3cccnc23)nnc1SCC(=O)OC,0.979
CC1CC(C)CN(c2nnc(NC(=O)Nc3ccc(Cl)cc3)s2)C1 (stereo not given),0.907
COc1ccc(OCc2nc(C#N)c(N3CCN(c4ccc(OC)cc4)CC3)o2)cc1,0.688
O=C(CC1Sc2ccccc2NC1=O)Nc1ccc2c(c1)OCCO2 (stereo not given),1.24
O=C(CC1Sc2ccccc2NC1=O)Nc1ccc2c(c1)OCO2 (stereo not given),0.889
Cc1[nH]c2ccc(-c3nnc(SCCc4ccccc4)n3-c3ccccc3)cc2c1C,0.783
COc1ccc(NC(=O)NCCN2CCN(c3cc(Cl)ccc3C)CC2)cc1,0.994
CCC(=O)Nc1nc(C)c(-c2csc(Nc3ccc(OC)cc3)n2)s1,0.497*
CCN1CCN(c2cc(C)c3cc(NC(=O)Cc4c(F)cccc4Cl)ccc3n2)CC1,1.11
CN(c1nc(-c2ccccc2F)nc2ccccc12)C1CCCCC1,0.884
O=C(CCCCn1c(=O)[nH]c2ccsc2c1=O)NCCc1ccc(Cl)cc1,1.02
COc1ccccc1-c1nnc(NC(=O)c2ccc(S(=O)(=O)N(C)C)cc2)o1,0.036*
CCOc1ccc(Nc2cc(C)nc3ccc(OCC)cc23)cc1,1.08
Cc1ccc(Cn2cc(C(=O)c3ccccc3)c(=O)c3cc(C)ccc32)cc1,0.44*
Cc1ccc2c(c1)-c1c(cnn1CC(=O)NCCCOC(C)C)CO2,1.04
COCc1nnc(NC(=O)c2ccc(S(=O)(=O)N(CCC#N)CCC#N)cc2)o1,0.0627*
Cc1ccn2c(-c3csc(Nc4ccccc4Cl)n3)c(C)nc2c1,0.83
CCCOc1ccc(C(=O)Nc2cccc(-c3nc4ccccc4o3)c2C)cc1,1.17
COc1nnc(-c2ccc(C)c(S(=O)(=O)NC3CCCCC3)c2)c2ccccc12,0.819
CCOc1ccc(N2C(=O)c3ccccc3C2Nc2cc(OC)ccc2OC)cc1 (stereo not given),0.787
COc1ccc(-c2cc(C(=O)NC3CCCC3)no2)cc1,1.25
COc1ccc(-c2nnc(NC(=O)c3ccc(S(=O)(=O)N4CC(C)CC(C)C4)cc3)o2)cc1 (stereo not given),0.915
COCCCNC(=O)CSc1nc(-c2cccc(OC)c2)[nH]c1-c1ccc(Cl)cc1,1.03
CSc1cccc(Nc2cc(C(=O)N(C)Cc3ccccc3)c3ccccc3n2)c1,1.25
CCn1cc(C(=O)O)c(=O)c2cc(F)c(NCCCN(C)C)cc21,0.608
Cc1cc(NC(=O)c2cnc(Nc3ccc(C)c(Cl)c3)c3ccccc23)no1,1.12
CCc1ccc(NC(=O)N(Cc2ccc3c(c2)CCCN3CC)C2CCCC2)cc1,0.339*
